Compounds with a hit are over-represented: about 11% of the library has one in this group of screens.
PI5P4Ka inh: PI5P4K alpha (human) kinase inhibition; P48426; PI5P4Kalpha enzyme, ADP-Glo luminescence, 60 min; hits give low values; max response, %; 330,000 compounds, 1.2% hits; AID 652105; active = max response of -50% or lower; inconclusive = between -30% and -50%; inactive = -30% or higher; also: value at the top dose of about 77 µM; % is scaled to controls: 0 for no effect and ±100 for the full control effect
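Single end-point luminescence (ADP-Glo) quantified ADP from PI5P4Kalpha turnover; ATP 5 microM final, 1 h at RT, 0.1% CHAPS and 0.28 mM EGTA in HEPES pH 7.4.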
L3MBTL1 inh: blocks human L3MBTL1; Q9Y468; AlphaScreen L3MBTL1–H3K9me1 peptide binding; Potency, µM (top dose mostly 57.1 µM), for inactives: at the top dose activity, negative = inhibition, hits mostly inhibitors; 230,000 compounds, 0.66% hits; AID 485360; also: potency is read from the fitted curve at half-maximal effect; % is scaled to controls: 0 for no effect and ±100 for the full control effect; nearly all actives have a fitted effect of over 60% in size
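AlphaScreen proximity signal between nickel-chelate acceptor and streptavidin donor beads (final 10 ug/mL) reports binding of 50 nM L3MBTL1 to 75 nM biotin-H3 K9me1 peptide; complex incubated with compounds 30 min at room temperature; cefsulodin titration as control.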
BAZ2B block: BAZ2B (human) inhibition; AID 504333; Potency, µM (highest dose often 114 µM), for inactives: at the top dose activity change, negative = inhibition, hits mostly inhibitors; AlphaScreen BAZ2B-H3K14Ac peptide displacement; Q9UIF8; 360,000 compounds, 4.4% hits; also: potency is read from the fitted curve at half-maximal effect; % is scaled to controls: 0 for no effect and ±100 for the full control effect; nearly all actives have a fitted effect of over 60% in size
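AlphaScreen displacement: compounds (up to 110uM) incubated 30 min at room temperature with a preformed 50 nM BAZ2B/50 nM biotinylated H3K14Ac peptide complex in PBS pH 7.4 with Tween-20. Donor and acceptor beads at 10 ug/mL final added, 20 min light-protected before reading.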
JMJD2A Tudor inh: inhibitors of human JMJD2A Tudor domain; O75164; AlphaScreen JMJD2A-Tudor / H3K4me3 peptide binding; Potency, µM (series often up to 114 µM), inactives show at the top dose activity change, negative = inhibition, hits mostly inhibitors; 390,000 compounds, 4.4% hits; AID 504339; also: potency is read from the fitted curve at half-maximal effect; % is scaled to controls: 0 for no effect and ±100 for the full control effect; nearly all actives have a fitted effect of over 50% in size
Target sequence (O75164 whole entry, looked up, the tested form may be a part): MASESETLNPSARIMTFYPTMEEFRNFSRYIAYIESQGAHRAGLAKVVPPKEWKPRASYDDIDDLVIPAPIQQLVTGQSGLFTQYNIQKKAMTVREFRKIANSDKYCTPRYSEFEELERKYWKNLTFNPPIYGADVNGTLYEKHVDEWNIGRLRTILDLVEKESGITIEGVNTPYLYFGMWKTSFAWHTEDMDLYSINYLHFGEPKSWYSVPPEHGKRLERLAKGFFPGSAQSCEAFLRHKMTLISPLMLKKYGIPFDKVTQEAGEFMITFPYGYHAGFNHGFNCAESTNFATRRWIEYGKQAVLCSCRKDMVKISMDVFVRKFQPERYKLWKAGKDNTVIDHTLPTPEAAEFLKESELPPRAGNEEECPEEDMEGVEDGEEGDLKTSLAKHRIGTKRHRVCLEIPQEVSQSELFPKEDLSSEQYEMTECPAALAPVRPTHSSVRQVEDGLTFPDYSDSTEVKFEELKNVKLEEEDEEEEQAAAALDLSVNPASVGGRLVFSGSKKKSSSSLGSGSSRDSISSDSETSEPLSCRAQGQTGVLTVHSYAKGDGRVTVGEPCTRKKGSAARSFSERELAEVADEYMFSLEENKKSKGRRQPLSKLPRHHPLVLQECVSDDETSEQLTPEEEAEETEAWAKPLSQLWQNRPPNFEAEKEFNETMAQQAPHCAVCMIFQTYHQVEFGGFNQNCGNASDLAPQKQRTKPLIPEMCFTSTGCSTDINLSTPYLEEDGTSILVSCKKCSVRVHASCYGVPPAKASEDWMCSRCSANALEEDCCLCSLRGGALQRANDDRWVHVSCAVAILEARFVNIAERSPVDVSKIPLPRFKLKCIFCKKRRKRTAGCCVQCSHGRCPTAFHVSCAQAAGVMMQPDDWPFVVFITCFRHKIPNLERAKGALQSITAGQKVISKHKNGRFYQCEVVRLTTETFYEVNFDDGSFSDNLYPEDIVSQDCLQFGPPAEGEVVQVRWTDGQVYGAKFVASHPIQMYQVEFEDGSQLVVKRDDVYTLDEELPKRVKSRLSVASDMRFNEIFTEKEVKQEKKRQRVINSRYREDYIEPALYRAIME
HP1b binding inh: blocks HP1-beta chromodomain binding to methylated histone tails. AlphaScreen HP1-beta / biotin-H3K9me3 peptide binding. AID 540317. Potency, µM (doses to about 114 µM), for the others: at the top dose activity change, negative = inhibition, most hits filed as inhibitors. P83916. 390,000 compounds, 0.56% hits; also: potency is read from the fitted curve at half-maximal effect; nearly all actives have a fitted effect of over 70% in size
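AlphaScreen: HP1-beta (50 nM) preformed 30 min with biotin-H3(1-18)K9me3 peptide (50 nM) in PBS pH 7.4, 0.01% Tween-20. Compound added for 30 min at RT, then streptavidin donor/nickel chelate acceptor beads (10 ug/mL) for 30 min.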
G9a inh: G9a (human) methyltransferase inhibition. Potency, µM (doses to about 102 µM), for inactives: at the highest dose activity, negative = inhibition, usual class: inhibitors. AID 504332. 350,000 compounds, 8.8% hits. Q96KQ7. G9a H3K9 monomethylation, AlphaScreen, 2 h; also: potency is read from the fitted curve at half-maximal effect; % is scaled to controls: 0 for no effect and ±100 for the full control effect; nearly all actives have a fitted effect of over 75% in size
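Compounds were preincubated with 20 nM G9a for 15 min, after which biotinylated H3K9 peptide (500 nM) and SAM (20 uM) started a 2 h room-temperature reaction. Monomethylated product was quantified by antibody-based AlphaScreen chemiluminescence.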
Numbers without * were called inactive; [ ] = dose if it differs, or a comment. Unless noted, calls follow the shape of the dose curve; as a rule, active = well fitted inhibition curve with a large enough effect; inconclusive = small, poorly fitted or top-dose-only effect; inactive = no such curve, though single readings can be large or run the other way.

Screening CCOc1cc(C2C(C(=O)c3ccco3)=C(O)C(=O)N2CC2CCCO2)ccc1O (stereo unspecified) returned PI5P4Ka inh -6, BAZ2B block -20%, JMJD2A Tudor inh -16%, HP1b binding inh 0% and G9a inh 45µM*.
NC(=O)c1ccsc1NC(=O)COC(=O)COc1ccccc1F was read as PI5P4Ka inh -26, L3MBTL1 inh 6%, BAZ2B block 0%, JMJD2A Tudor inh -8%, HP1b binding inh 21% and G9a inh -15%.
Screening CCc1ccc(CN(C(=O)c2cc(=O)c3ccc(C)cc3o2)C2CCS(=O)(=O)C2)cc1 (stereo unspecified) returned BAZ2B block -22%, JMJD2A Tudor inh -7%, HP1b binding inh 29% and G9a inh -22%[59 µM].
For CCN(CC(=O)Nc1ccc(NC(C)=O)cc1)C(=O)CCCSc1nc2ccccc2[nH]1 the results were PI5P4Ka inh 3, L3MBTL1 inh 4%, BAZ2B block 9%, JMJD2A Tudor inh -10%, HP1b binding inh 9% and G9a inh 50µM*.
COc1ccc(CN(Cc2ccc(C(=O)O)cc2)C(=S)Nc2ccccc2C)cc1OC was read as PI5P4Ka inh -1, BAZ2B block -11%, JMJD2A Tudor inh -16%, HP1b binding inh 36% and G9a inh 45µM*.
Screening Clc1ccc(CN2CCC(Cc3ccccc3)CC2)cc1 returned PI5P4Ka inh 5, L3MBTL1 inh 9%, BAZ2B block 32µM*, JMJD2A Tudor inh 20µM*, HP1b binding inh inconclusive and G9a inh 4.5µM*.
C[N+]12CCCCC1C(COC(=O)c1ccc3c(c1)OCO3)CCC2 (stereo unspecified) was read as BAZ2B block inconclusive, JMJD2A Tudor inh 20µM*, HP1b binding inh inconclusive and G9a inh inconclusive.
`Cc1nc2[nH]c(=O)n(O)c(=O)c2s1` gave PI5P4Ka inh -6, JMJD2A Tudor inh 7.9µM* and HP1b binding inh 8%.
`COC(C)(C)CCCC(C)C/C=C/C(C)=C/C(=O)O` (stereo unspecified) gave G9a inh 30%[59 µM].
CCCC(=O)Nc1ccc(C2C(=O)c3ccccc3C2=O)cc1 was read as PI5P4Ka inh -9, L3MBTL1 inh -7%, BAZ2B block inconclusive, JMJD2A Tudor inh -24%, HP1b binding inh -16% and G9a inh 79µM*.
Screening O=[N+]([O-])c1ccccc1/C=C/CN1CCCCC1 returned L3MBTL1 inh 0%, BAZ2B block -2%, JMJD2A Tudor inh 1%, HP1b binding inh 29% and G9a inh -10%[59 µM].
For CCCc1nn2c(=O)cc(COC(=O)c3ccc(NC(=O)COc4ccccc4F)cc3)nc2s1 the results were BAZ2B block -4%, JMJD2A Tudor inh -13%, HP1b binding inh 30% and G9a inh 6%[59 µM].
Screening c1ccc(N=Nc2ccc3cccccc2-3)cc1 returned PI5P4Ka inh 34, JMJD2A Tudor inh 4µM* and HP1b binding inh 4µM*.
CCOC(=O)c1c(N)sc(C)c1-c1ccccc1 was read as G9a inh 18µM*.
`CCOC(=O)C1=C(C)N(C[C@@H]2CC[C@@H](Cc3ccc(-c4ccccc4)cc3)O2)C(=O)NC1c1ccc(C(F)(F)F)cc1` (stereo partly specified) gave PI5P4Ka inh 2, L3MBTL1 inh -2%, JMJD2A Tudor inh -35% and HP1b binding inh 12%.
Screening O=[N+]([O-])c1cc(-c2nc(-c3ccccc3)no2)ccc1NCCc1ccccc1 returned BAZ2B block -25%, JMJD2A Tudor inh -14%, HP1b binding inh 45% and G9a inh inconclusive.
CC(C)(C)C1=CC=C(C(C)(C)C)C(=O)C1=O was read as L3MBTL1 inh -15%, BAZ2B block -16% and G9a inh 2.2µM*.
O=C(O)C1Nc2c(C(F)(F)F)ccc(Cl)c2C2C=CCC12 (stereo unspecified) was read as PI5P4Ka inh -27, BAZ2B block inconclusive, JMJD2A Tudor inh -26%, HP1b binding inh -4% and G9a inh 10µM*.
CCOC(=O)c1cc(-c2ccc(C)cc2)n(CC(=O)Nc2ccc(OC)cc2OC)c1C was read as BAZ2B block 2%, JMJD2A Tudor inh -9%, HP1b binding inh 30% and G9a inh 3%[59 µM].
`Cc1ccc(C(C[N+](=O)[O-])Sc2ccc(N)cc2)cc1` (stereo unspecified) gave PI5P4Ka inh 0, L3MBTL1 inh -16%, BAZ2B block inconclusive, JMJD2A Tudor inh -26%, HP1b binding inh -1% and G9a inh 40µM*.
`Cc1ccc(Cn2ncc3c(NCCCN(C)C)ncnc32)cc1` gave PI5P4Ka inh 1, BAZ2B block 1%, JMJD2A Tudor inh -11%, HP1b binding inh 26% and G9a inh inconclusive.
For c1ccc(-c2sc3ccccc3c2-c2ccc(OCCN3CCCCC3)cc2)cc1 the results were PI5P4Ka inh 0, L3MBTL1 inh -7%, JMJD2A Tudor inh -36% and HP1b binding inh 8%.
Screening O=C(Nc1ccc(Cl)cc1)Nc1ccc(N2CCOCC2)cc1 returned PI5P4Ka inh 5, BAZ2B block 8%, JMJD2A Tudor inh -6%, HP1b binding inh 33% and G9a inh -49%[12.7 µM].
CCOC(=O)c1ccc(N2C(=O)c3n[nH]c(-c4ccco4)c3C2c2ccc(O)c(OC)c2)cc1 (stereo unspecified) was read as JMJD2A Tudor inh inconclusive, HP1b binding inh inconclusive and G9a inh 22µM*.
For COc1ccc(CN2CCNC(=O)C2CC(=O)N(C)CC2CCOCC2)cc1OC (stereo unspecified) the results were PI5P4Ka inh 0, BAZ2B block -16%, JMJD2A Tudor inh -4%, HP1b binding inh 32% and G9a inh 79µM*.
O=C(OCc1nnc(-c2ccccc2Br)o1)c1ccco1 was read as PI5P4Ka inh inconclusive, L3MBTL1 inh -6%, JMJD2A Tudor inh -7% and HP1b binding inh 65%.
`CN(CC(=O)Nc1ccc(N2CCOCC2)cc1)C(=O)c1cn(-c2ccccc2)nc1-c1ccccc1` gave PI5P4Ka inh 2, L3MBTL1 inh -5%, BAZ2B block -12%, JMJD2A Tudor inh 2%, HP1b binding inh 14% and G9a inh inconclusive.
`Cc1nnc(N/N=C/c2c(Cl)cccc2Cl)n1N` gave PI5P4Ka inh -7, L3MBTL1 inh -15%, BAZ2B block 50µM*, JMJD2A Tudor inh -8%, HP1b binding inh 55% and G9a inh 0%.
